Pf growth 96h: P. falciparum growth inhibition at 96 hour, primary screen for plastid delayed-death inhibitors; P. falciparum luciferase reporter growth, 96 h; Potency, µM (titrated, usually from 28.7 µM), hits mostly inhibitors; 320,000 compounds, 6.9% hits
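P. falciparum expressing integrated firefly luciferase grown in erythrocytes (2% hematocrit, 0.05% parasitemia final) with compounds for 96 hours at 37 C, 5% CO2. Growth inhibition read as loss of luminescence after adding luciferase detection reagent.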
NS1 function inh: inhibitors of influenza NS1 protein function; Potency, µM (series often up to 46.1 µM); AID 2326; 270,000 compounds, 0.4% hits; calls by dose curve; also: actives are rising curves; nearly all actives have a fitted effect of over 50% in size
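Compounds were scored for reversing the slow growth caused by influenza A NS1 in S. cerevisiae, measured by optical density at 600 nm. Assay medium contained 2% galactose at pH 6.0; NS1-free yeast of the same strain were the positive control.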
Pf growth 48h: P. falciparum growth inhibition at 48 hours (one generation); P. falciparum luciferase growth in erythrocytes, 48 h; AID 504832; 310,000 compounds, 5.9% hits; Potency, µM (highest dose often 28.7 µM), usual class: inhibitors
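In quantitative HTS format, infected erythrocytes bearing luciferase-reporter parasites were treated for a single generation at 37 C. Luminescence after adding detection reagent served as the growth measure.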
CHX counter: counter-screen for Shiga toxin inhibitors: cycloheximide protein synthesis inhibition; cell reporter, cycloheximide protein synthesis inhibition counterscreen; max response, %; 300,000 compounds, 12% hits; AID 2314; in the data active = max response mostly above about 13%, no sharp cut-off; inactive = mostly below about 14%; also: read at 38.3 µM for the half of the compounds with a filed dose
Shiga inhibitor: Shiga toxin inhibition; 290,000 compounds, 9.2% hits; AID 2315; Vero cells, Shiga toxin protein synthesis inhibition reporter; inhibition, % at 38.7 µM; in the data active = inhibition mostly above about 28%, no sharp cut-off; inactive = mostly below about 43%
Sm TGR block: blocks Schistosoma mansoni thioredoxin glutathione reductase; Q962Y6; purified TGR, DTNB reduction, TNB absorbance 405 nm; Potency, µM (highest dose often 114 µM), usual class: inhibitors; 360,000 compounds, 3% hits; AID 485364; also: nearly all actives have a fitted effect of over 60% in size
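First, TGR (20 nM dispensed) and NADPH were mixed with compound. Second, a 15 min room-temperature incubation followed. Third, further NADPH and then DTNB were added to start the reaction. Finally, TNB absorbance was monitored kinetically.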
A number is an active result; [ ] = remark or other dose. This is a sample that favours compounds with a hit; in the whole collection about 21% have one here. Unless noted, calls follow the shape of the dose curve; as a rule, active = well fitted curve in the direction sought with a large enough effect; inconclusive = small, poorly fitted or top-dose-only effect, or another doubt; inactive = no such curve, though single readings can be large; an effect the other way counts as inactive or inconclusive.

For O=C(c1ccccc1)c1ccc(OCCO)cc1 the results were Pf growth 96h inactive, NS1 function inh inactive, Pf growth 48h inactive, CHX counter inactive, Shiga inhibitor 38 and Sm TGR block inactive.
`CCOc1ccc(N(CC(=O)NCc2ccccc2Cl)S(=O)(=O)c2c(C)noc2C)cc1` gave Pf growth 96h inconclusive, NS1 function inh inactive, Pf growth 48h 13.1µM, CHX counter inactive, Shiga inhibitor inactive and Sm TGR block inactive.
Screening CC(=O)Nc1ccc(OC(=O)c2cccs2)cc1 returned NS1 function inh inactive, Pf growth 48h inactive, CHX counter 34, Shiga inhibitor 71 and Sm TGR block inactive.
`O=C(CSc1ccc(-c2ccccc2)nn1)N1CCOCC1` gave Pf growth 96h inactive, NS1 function inh inactive, Pf growth 48h inactive, CHX counter 24, Shiga inhibitor inactive and Sm TGR block inactive.
Screening CCOC(=O)C1CCN(S(=O)(=O)c2ccc(N3CCCCS3(=O)=O)cc2)CC1 returned Sm TGR block inactive.
Nc1ccc(-c2nc3ccc(N)cc3s2)cc1 was read as Pf growth 96h inactive, NS1 function inh inactive, Pf growth 48h inactive, CHX counter 14, Shiga inhibitor inactive and Sm TGR block inactive.
For COC(=O)c1ccc(NC(=O)C(=O)N2CCN(C(=S)Nc3ccc(OC)cc3)CC2)cc1 the results were Pf growth 96h inconclusive, NS1 function inh inactive, Pf growth 48h inconclusive, CHX counter inactive, Shiga inhibitor inactive and Sm TGR block inactive.
For O=C(Nc1ccccc1)Nc1ccccc1 the results were CHX counter 48.1 and Shiga inhibitor 92.9.
Screening O=C1CCN(C(=O)CSc2ccc(Cl)cc2)N1 returned Pf growth 96h inconclusive, Pf growth 48h inactive, CHX counter inactive, Shiga inhibitor inactive and Sm TGR block inactive.
Screening O=C(CSc1nnc(NC(=O)C2CC(=O)N(c3ccc(F)cc3)C2)s1)NCc1ccco1 (centres undefined) returned Pf growth 96h inconclusive, NS1 function inh inactive, Pf growth 48h inconclusive, CHX counter inactive, Shiga inhibitor inactive and Sm TGR block inconclusive.
Screening Cc1cccn2c(=O)c3cc(C(=O)NCc4ccccc4)c(=N)n(CCOCCO)c3nc12 returned Sm TGR block inactive.
For Nc1nonc1-n1nnc(C(=O)N/N=C/c2cccc(Cl)c2Cl)c1CN1CCCC1 the results were Pf growth 96h inactive, NS1 function inh inactive, Pf growth 48h inactive, CHX counter inactive, Shiga inhibitor inactive and Sm TGR block inactive.
Screening Cc1occc1C(=O)Nc1sc2c(c1C(N)=O)CCCCC2 returned Pf growth 96h inactive, NS1 function inh inactive, Pf growth 48h inactive, CHX counter 29, Shiga inhibitor 62 and Sm TGR block inconclusive.
O=C(CC1C(=O)NCCN1Cc1ccccc1C(F)(F)F)NCCN1CCCCC1=O (centres undefined) was read as Pf growth 96h inconclusive, NS1 function inh inactive, Pf growth 48h inactive, CHX counter inactive, Shiga inhibitor inactive and Sm TGR block inconclusive.
For Cc1cccc(NC(=S)NCc2ccccn2)c1 the results were Pf growth 96h inactive, NS1 function inh inactive, Pf growth 48h inactive, CHX counter inactive, Shiga inhibitor inactive and Sm TGR block inactive.
`Cc1cccc(NC(=O)CCN2CCOCC2)c1` gave NS1 function inh inactive, Pf growth 48h inactive, CHX counter inactive, Shiga inhibitor inactive and Sm TGR block inactive.
C/C(=N\NC(=O)c1c(Cl)cnn1C)c1cccc(NC(=O)C(C)C)c1 was read as Pf growth 96h inactive, NS1 function inh inactive, Pf growth 48h inactive, CHX counter inactive, Shiga inhibitor inactive and Sm TGR block inactive.
`O=C(Cn1c(=O)n(-c2ccc(F)cc2)c(=O)c2sccc21)NC1CCCCC1` gave Pf growth 96h inconclusive, Pf growth 48h inactive, CHX counter inactive, Shiga inhibitor inactive and Sm TGR block inactive.
Cc1ccc2nc3c(c(Nc4cccc(O)c4)c2c1)CCC3 was read as Pf growth 96h inactive, NS1 function inh inactive, Pf growth 48h 5.2µM, CHX counter inactive, Shiga inhibitor inactive and Sm TGR block inactive.
For CC(=O)C1=C(C)NC(SCC(N)=O)=C(C#N)C1c1ccco1 (centres undefined) the results were Pf growth 96h inactive, Pf growth 48h inactive, CHX counter inactive, Shiga inhibitor inactive and Sm TGR block inactive.
CCc1noc(C)c1C(=O)N(CC)c1nc2c(C)cccc2s1 was read as Pf growth 96h inconclusive, Pf growth 48h inactive and Sm TGR block inactive.
`COc1ccc(SCC(=O)c2cc(C)c(OC(=S)N(C)C)c(C)c2)cc1` gave NS1 function inh inactive, Pf growth 48h inconclusive, CHX counter 48, Shiga inhibitor inactive and Sm TGR block inactive.
For Cc1ccc(S(=O)(=O)Nc2ccc(C(=O)NCCCn3ccnc3)cc2)cc1[N+](=O)[O-] the results were Pf growth 96h inconclusive, Pf growth 48h inactive and Sm TGR block inactive.
COc1ccccc1NC(=S)NNC(=O)c1ccc(O)cc1 was read as Pf growth 96h 0.37µM, NS1 function inh inactive, CHX counter 24, Shiga inhibitor inactive and Sm TGR block inactive.
`CC1=C(C(=O)OC(C)C)C(c2ccccc2)NC(=S)N1C` (centres undefined) gave Pf growth 96h inactive, NS1 function inh inactive, Pf growth 48h inconclusive, CHX counter inactive, Shiga inhibitor inactive and Sm TGR block inactive.
For OCC[C@@H]1C[C@H](O)[C@@H](O)[C@@]2(CCc3ccccc3CO2)O1 the results were Pf growth 96h inactive, NS1 function inh inactive, Pf growth 48h inactive, CHX counter inactive, Shiga inhibitor inactive and Sm TGR block inactive.
Screening O=C(NC(=S)NC(c1ccccc1)c1ccncc1)c1ccccc1 (centres undefined) returned Pf growth 96h 9.3µM, NS1 function inh inactive, Pf growth 48h inconclusive, CHX counter inactive, Shiga inhibitor inactive and Sm TGR block inactive.
`COc1ccc(Cl)cc1N(CC(=O)Nc1ccc2c(c1)OCCO2)S(C)(=O)=O` gave NS1 function inh inactive, Pf growth 48h inactive, CHX counter 15.2, Shiga inhibitor inactive and Sm TGR block inactive.
`COc1ccc(-c2csc(N3C(=O)C4C5c6ccccc6C(c6ccccc65)C4C3=O)n2)cc1` (centres undefined) gave Pf growth 96h inactive, NS1 function inh inactive, Pf growth 48h inactive, CHX counter inactive, Shiga inhibitor inactive and Sm TGR block inactive.
`COC(=O)CN1C(=S)N(c2ccc(Cl)cc2)C(=O)C1CC(=O)Nc1ccc(Cl)cc1` (centres undefined) gave Pf growth 96h inactive, NS1 function inh inactive, Pf growth 48h inactive, CHX counter inactive, Shiga inhibitor inactive and Sm TGR block inactive.
CCOc1ccccc1NC(=O)C(=O)c1cc(C)n(-c2ccc(F)cc2)c1C was read as Sm TGR block inactive.
`CCOC(=O)C1CCN(c2nc3ccccc3nc2C(C#N)C(=O)OC(C)COC)CC1` (centres undefined) gave Pf growth 96h inconclusive, NS1 function inh inactive, Pf growth 48h 8.3µM, CHX counter inactive, Shiga inhibitor inactive and Sm TGR block inactive.
`NC(=O)c1ccsc1NC(=O)c1coc2ccccc2c1=O` gave Pf growth 96h inactive, NS1 function inh inactive, Pf growth 48h inactive, CHX counter 24, Shiga inhibitor 104 and Sm TGR block inactive.
`O=C(CCCN1C(=O)c2ccccc2C1=O)Nc1sc2c(c1C(=O)NCc1ccco1)CCC2` gave Pf growth 96h inactive, NS1 function inh inactive, Pf growth 48h inconclusive, CHX counter inactive, Shiga inhibitor inactive and Sm TGR block 39.8µM.
CCN1/C(=C/C(C)=O)Sc2ccc(OC)cc21 was read as Pf growth 96h inconclusive, NS1 function inh inactive, Pf growth 48h inactive, CHX counter inactive, Shiga inhibitor inactive and Sm TGR block inactive.

Source: PubChem BioAssay
